# Measurements: the supplement of paper PMC11732987, “Enantioselective OTUD7B fragment discovery through chemoproteomics screening and high-throughput optimisation” (Communications Chemistry, 2025)
# A number with no mark means an inactive call.
# Key:
# Test in all cases: log2 ratio of Biotin-Ahx-Ub-VS probe labelling (fragment/DMSO); higher = less target engagement (more negative = stronger competition), active = hit call of the paper (q ≤ 0.05, log2 ratio ≤ -1)
# Details in all cases: compound concentration: 200 uM; treatment time: 3 h
# USP19 = molecular target: T1, USP19 (UniProt O94966)
# T1 sequence (whole entry): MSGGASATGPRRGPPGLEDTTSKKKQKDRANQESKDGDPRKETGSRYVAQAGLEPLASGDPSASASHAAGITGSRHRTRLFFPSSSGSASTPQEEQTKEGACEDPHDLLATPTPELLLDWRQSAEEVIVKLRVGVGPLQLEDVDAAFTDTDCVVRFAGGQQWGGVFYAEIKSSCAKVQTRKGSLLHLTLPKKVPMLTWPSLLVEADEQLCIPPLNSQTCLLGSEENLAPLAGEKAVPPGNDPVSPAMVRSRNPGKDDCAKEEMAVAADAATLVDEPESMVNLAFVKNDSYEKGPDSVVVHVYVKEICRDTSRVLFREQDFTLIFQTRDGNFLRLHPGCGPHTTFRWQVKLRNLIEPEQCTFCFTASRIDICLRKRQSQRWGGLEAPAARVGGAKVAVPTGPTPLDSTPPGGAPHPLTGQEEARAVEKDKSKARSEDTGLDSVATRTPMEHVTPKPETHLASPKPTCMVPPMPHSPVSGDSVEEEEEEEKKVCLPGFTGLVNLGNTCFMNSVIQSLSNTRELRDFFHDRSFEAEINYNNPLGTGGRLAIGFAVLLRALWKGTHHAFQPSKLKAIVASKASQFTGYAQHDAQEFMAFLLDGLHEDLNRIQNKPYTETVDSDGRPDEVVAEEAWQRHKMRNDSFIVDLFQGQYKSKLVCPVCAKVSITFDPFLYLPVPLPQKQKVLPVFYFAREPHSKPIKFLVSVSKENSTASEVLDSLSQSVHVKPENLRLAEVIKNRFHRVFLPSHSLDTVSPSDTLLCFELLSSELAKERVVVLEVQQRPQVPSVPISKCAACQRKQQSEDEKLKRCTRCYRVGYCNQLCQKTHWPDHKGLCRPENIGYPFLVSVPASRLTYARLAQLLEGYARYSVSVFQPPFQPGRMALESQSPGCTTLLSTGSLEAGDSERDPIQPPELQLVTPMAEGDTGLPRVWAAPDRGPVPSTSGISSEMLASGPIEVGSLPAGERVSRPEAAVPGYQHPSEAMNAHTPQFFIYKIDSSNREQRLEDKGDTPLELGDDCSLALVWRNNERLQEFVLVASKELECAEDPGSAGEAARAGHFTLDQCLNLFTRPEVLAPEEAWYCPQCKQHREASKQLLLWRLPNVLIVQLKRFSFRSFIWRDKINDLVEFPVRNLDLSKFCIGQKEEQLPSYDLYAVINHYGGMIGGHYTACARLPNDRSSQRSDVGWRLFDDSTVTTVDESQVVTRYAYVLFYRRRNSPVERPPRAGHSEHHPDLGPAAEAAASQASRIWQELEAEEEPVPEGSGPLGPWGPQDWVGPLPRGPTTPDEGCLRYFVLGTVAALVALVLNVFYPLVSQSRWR
# Method in brief: (§1)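 HEK293T lysate, 495 µg per sample in Tris/CHAPS/IGEPAL buffer with protease inhibitors, was treated in triplicate with fragment at 200 µM or vehicle for 3 h and then with Biotin-Ahx-Ub-VS at 0.5 µM final for 1 h. Labelled DUBs were NeutrAvidin-enriched, digested with LysC and trypsin, and run by diaPASEF LC-MS/MS. Spectronaut label-free quantities were global-median-normalised, and values are average log2 fragment/vehicle ratios by unpaired t-test on proteins with ≥2 unique peptides.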
# USP22 = molecular target: T2, USP22 (UniProt Q9UPT9)
# T2 sequence (whole entry): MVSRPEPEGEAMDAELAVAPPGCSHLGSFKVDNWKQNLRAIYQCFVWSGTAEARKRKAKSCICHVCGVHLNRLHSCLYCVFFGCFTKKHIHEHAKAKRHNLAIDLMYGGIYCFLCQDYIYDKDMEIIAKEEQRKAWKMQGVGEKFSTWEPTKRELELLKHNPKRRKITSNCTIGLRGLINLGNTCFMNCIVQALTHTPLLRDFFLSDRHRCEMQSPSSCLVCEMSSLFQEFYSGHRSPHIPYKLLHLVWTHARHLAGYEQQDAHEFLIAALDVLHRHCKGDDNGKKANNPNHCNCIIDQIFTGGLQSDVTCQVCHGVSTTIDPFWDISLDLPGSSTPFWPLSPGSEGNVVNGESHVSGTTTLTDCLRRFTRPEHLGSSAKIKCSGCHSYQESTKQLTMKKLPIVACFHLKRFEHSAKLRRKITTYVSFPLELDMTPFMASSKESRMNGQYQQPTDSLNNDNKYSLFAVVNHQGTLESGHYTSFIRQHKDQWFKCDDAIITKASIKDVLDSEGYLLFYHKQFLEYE
# Method in brief: as §1
# USP24 = USP24 (UniProt Q9UPU5)
# Sequence of USP24 (Q9UPU5 whole entry): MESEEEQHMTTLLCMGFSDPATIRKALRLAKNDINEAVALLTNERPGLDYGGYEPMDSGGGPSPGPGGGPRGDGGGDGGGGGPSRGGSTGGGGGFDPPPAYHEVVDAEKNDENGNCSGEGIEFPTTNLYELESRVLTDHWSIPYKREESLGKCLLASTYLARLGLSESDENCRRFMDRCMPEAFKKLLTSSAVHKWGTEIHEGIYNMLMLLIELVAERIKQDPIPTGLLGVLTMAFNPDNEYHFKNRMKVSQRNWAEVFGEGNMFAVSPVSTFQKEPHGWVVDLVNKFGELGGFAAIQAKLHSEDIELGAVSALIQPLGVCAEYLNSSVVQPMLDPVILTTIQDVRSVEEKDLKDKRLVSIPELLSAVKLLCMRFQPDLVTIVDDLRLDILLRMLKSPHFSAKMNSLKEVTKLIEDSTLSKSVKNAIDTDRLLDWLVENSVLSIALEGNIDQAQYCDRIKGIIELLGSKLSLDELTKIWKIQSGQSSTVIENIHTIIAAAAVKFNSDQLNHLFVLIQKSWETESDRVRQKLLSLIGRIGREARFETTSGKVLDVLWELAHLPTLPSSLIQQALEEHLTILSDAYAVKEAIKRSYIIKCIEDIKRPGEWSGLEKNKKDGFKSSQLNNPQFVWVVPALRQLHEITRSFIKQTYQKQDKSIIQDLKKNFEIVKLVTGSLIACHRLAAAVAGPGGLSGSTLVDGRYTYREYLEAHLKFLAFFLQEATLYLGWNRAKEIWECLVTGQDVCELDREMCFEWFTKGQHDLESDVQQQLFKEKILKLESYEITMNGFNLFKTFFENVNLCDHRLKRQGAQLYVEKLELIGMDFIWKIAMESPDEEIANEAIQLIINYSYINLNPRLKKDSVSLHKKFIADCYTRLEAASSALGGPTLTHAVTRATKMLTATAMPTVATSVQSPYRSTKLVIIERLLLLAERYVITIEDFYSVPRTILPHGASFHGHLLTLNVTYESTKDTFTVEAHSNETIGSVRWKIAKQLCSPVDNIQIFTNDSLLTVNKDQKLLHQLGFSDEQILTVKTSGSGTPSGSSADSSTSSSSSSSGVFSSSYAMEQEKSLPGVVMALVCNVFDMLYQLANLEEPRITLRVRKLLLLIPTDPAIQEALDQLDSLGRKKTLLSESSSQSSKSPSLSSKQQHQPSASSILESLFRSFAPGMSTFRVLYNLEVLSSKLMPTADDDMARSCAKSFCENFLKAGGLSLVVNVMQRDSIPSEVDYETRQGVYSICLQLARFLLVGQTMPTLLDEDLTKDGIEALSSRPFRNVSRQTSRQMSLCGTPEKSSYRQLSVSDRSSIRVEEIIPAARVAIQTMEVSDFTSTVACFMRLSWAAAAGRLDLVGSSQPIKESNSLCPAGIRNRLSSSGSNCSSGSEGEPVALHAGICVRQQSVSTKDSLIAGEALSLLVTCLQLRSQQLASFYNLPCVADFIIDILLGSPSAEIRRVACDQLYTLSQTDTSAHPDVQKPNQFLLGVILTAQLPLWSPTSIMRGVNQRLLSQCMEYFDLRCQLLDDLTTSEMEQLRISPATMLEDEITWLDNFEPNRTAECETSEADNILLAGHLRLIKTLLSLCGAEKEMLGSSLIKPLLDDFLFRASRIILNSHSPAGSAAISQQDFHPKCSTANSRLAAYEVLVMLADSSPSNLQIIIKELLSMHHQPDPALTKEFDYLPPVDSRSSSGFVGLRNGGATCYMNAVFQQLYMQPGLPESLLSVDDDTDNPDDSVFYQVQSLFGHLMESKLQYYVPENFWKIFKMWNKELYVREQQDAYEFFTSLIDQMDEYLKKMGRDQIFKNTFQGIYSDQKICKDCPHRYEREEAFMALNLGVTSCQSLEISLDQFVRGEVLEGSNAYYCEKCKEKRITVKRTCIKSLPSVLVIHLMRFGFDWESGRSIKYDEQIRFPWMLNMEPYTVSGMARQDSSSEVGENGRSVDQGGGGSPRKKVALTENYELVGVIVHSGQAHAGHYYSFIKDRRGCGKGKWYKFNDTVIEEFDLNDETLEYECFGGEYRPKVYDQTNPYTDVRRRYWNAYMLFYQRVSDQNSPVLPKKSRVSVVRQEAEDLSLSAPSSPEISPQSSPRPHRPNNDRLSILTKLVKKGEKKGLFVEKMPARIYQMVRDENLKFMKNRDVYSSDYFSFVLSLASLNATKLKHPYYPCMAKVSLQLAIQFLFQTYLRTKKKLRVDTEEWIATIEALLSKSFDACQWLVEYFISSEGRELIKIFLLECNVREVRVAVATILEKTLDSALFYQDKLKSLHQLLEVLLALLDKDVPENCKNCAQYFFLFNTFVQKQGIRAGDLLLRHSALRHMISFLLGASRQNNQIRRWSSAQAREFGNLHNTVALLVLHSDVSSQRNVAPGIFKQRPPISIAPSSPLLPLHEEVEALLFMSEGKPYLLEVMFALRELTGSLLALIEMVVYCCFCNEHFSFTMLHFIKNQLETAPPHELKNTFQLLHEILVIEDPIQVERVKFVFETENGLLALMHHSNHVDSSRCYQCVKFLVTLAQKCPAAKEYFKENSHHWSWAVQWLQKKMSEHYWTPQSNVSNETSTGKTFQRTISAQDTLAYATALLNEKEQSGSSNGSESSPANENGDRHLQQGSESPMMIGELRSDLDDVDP
# Method in brief: as §1
# USP25 = molecular target: T3, USP25 (UniProt Q9UHP3)
# T3 sequence (whole entry): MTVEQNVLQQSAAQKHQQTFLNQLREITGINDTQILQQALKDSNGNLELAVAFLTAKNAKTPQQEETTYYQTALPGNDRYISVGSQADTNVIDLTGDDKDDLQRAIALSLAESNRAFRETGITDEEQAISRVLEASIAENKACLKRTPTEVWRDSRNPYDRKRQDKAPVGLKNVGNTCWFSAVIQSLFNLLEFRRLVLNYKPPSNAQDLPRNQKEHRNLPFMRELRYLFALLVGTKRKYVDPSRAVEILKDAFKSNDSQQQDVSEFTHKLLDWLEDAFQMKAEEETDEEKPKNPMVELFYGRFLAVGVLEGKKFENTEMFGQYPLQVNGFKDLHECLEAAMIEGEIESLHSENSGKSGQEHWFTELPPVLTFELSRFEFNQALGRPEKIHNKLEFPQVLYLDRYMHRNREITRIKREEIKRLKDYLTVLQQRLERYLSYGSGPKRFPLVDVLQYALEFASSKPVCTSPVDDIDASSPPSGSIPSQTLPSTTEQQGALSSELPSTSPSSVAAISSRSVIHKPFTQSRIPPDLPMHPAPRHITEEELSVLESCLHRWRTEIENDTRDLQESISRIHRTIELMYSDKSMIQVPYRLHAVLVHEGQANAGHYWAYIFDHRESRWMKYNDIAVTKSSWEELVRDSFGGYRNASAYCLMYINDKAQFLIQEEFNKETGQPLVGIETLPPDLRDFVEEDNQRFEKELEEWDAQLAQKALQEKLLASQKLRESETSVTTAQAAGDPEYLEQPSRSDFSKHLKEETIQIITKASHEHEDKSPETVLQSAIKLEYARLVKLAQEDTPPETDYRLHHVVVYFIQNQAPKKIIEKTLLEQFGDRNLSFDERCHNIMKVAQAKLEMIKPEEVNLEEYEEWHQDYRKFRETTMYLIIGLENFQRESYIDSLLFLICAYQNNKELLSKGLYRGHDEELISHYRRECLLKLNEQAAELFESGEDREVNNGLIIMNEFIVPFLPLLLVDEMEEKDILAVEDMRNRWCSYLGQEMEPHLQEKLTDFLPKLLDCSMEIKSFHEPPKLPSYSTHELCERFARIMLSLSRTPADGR
# Method in brief: as §1
# USP28 = molecular target: T4, USP28 (UniProt Q96RU2)
# T4 sequence (whole entry): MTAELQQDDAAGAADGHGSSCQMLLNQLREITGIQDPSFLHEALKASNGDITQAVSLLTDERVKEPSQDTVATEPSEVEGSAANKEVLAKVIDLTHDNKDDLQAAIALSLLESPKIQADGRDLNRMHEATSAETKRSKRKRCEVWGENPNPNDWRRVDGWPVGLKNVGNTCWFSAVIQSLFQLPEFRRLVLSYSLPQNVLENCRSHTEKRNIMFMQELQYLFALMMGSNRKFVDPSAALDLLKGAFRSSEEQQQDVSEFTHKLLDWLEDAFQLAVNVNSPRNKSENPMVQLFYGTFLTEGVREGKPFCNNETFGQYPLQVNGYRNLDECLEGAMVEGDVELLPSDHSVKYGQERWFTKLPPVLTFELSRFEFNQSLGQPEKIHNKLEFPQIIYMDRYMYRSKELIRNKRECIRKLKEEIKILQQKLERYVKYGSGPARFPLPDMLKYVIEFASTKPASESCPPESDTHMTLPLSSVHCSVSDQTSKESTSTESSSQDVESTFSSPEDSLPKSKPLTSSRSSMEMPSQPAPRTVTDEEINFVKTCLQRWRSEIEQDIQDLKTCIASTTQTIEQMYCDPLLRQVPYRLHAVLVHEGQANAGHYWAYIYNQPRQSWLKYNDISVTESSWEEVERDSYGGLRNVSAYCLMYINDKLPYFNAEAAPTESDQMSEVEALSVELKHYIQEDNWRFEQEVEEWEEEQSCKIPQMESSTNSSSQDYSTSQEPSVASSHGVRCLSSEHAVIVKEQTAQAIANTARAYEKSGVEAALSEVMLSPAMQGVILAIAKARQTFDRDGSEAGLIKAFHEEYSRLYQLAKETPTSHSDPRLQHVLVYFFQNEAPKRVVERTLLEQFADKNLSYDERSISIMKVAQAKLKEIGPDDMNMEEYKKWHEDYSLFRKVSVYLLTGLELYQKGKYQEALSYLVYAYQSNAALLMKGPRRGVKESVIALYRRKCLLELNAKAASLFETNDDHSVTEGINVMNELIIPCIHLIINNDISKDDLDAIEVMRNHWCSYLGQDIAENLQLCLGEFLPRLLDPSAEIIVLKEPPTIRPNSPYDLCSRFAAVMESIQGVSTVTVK
# Method in brief: as §1
compound,measurement,setting,value
CC1Cc2ccccc2N1C(=O)CCl (stereo not given),log2 ratio of Biotin-Ahx-Ub-VS probe labelling,USP19,-0.643
same,log2 ratio of Biotin-Ahx-Ub-VS probe labelling,USP22,-0.161
same,log2 ratio of Biotin-Ahx-Ub-VS probe labelling,USP24,-1.61 (active)
same,log2 ratio of Biotin-Ahx-Ub-VS probe labelling,USP25,-0.876
same,log2 ratio of Biotin-Ahx-Ub-VS probe labelling,USP28,-0.929
